Data published in PubChem BioAssay AID489025 (Southern Research Specialized Biocontainment Screening …, 2010).
Among all 2,300 compounds or so, about 790 (34%) were called active. This is one part of the list. Measured potencies and affinities stand elsewhere. A number with no mark means an inactive call. No rule for the calls is given here.

test: THP-1 cell cytotoxicity, dose response, cytotoxicity control for non-replicating M. tuberculosis project (AID 489025); details: THP-1 cell viability; series mostly up to 40 µM; viability: at the top concentration

SMILES | viability
O=C(Nc1sc2c(c1C(=O)O)CCCC2)c1ccc(F)cc1 | 80.8%
COC(=O)CCC(=O)Nc1sc(Cc2ccccc2)c(C)c1C(N)=O | 87.3%
O=C(c1ccc([N+](=O)[O-])o1)N1CCc2ccccc2C1 | 75.1%
O=C(CCSc1nnc(-c2ccncc2)o1)Nc1ccc(Cl)cc1 | 92.8%
CC1(C)CC(=O)c2cc(C(=O)NNc3ccccc3)c(=O)n(-c3ccccc3)c2C1 | 99.1%
Cc1c(Cl)cccc1-c1ccc(CNCc2ccccn2)o1 | 72.4%
CC(C)(C)CC(=O)NC(=S)NCc1ccco1 | 116%
O=C(c1cc(F)ccc1F)C1CCCN(Cc2ccc3nonc3c2)C1 (stereo unspecified) | 99.4%
COCc1[nH]nc2c1C(c1sccc1C)C(C#N)=C(N)O2 (stereo unspecified) | 105%
CCOC(=O)N1CCC(N2CCCC(C(=O)c3ccc4cc(OC)ccc4c3)C2)CC1 (stereo unspecified) | 70.4%
CCOC(=O)CNCCC(=O)c1ccc(Br)cc1 | 105%
O=C(Nc1nccs1)c1ccc2ccccc2c1 | 98.3%
O=C(NCc1cccs1)c1ccc([N+](=O)[O-])cc1 | 118%
CCOC(=O)c1cc(-c2csc(COc3ccc(Cl)cc3)n2)on1 | 104%
CC(C)CCC1=NN(C(=O)c2ccco2)C(O)(C(F)(F)F)C1 (stereo unspecified) | 92.9%
O=C(NC(=S)NCCc1ccccc1)c1ccccc1 | 110%
Cc1cc(C(=O)NNc2ccc(Cl)cc2)no1 | 96.8%
O=C(OCc1ccccn1)c1ccc(COc2ccccc2Cl)o1 | 84.8%

SMILES | viability
Cc1n[nH]c(C)c1CCNC(=O)C1CCC(=O)N(Cc2ccccc2F)C1 (stereo unspecified) | 120%
Cn1c(CNc2ccccc2O)nc2ccccc21 | 98.4%
C=CCn1c(NC(=O)c2ccccc2)nc2ccccc21 | 90.3%
O=C(Nc1ccc(Cl)cc1)C1CCCC1 | 81.9%
O=C(Nc1nc2ccccc2n1CCN1CCCC1)C1CCCCC1 | 106%
CCCCSc1nnc(-c2cc(Br)ccc2N)c(=O)[nH]1 | 99.5%
O=C(c1ccc(Br)o1)N1CCC(Cc2ccccc2)CC1 | 79.1%
CN1c2ccsc2/C(=N/Nc2ccccc2)CS1(=O)=O | 78%
CCc1ccc(N2CCN(CCNC(=O)Nc3ccc(OC)cc3)CC2)cc1 | 86%
O=C1Nc2cc(C(=O)NCCCN3CCOCC3)ccc2S/C1=C/c1cccc(Cl)c1 | 95.3%
COC(=O)c1ccc(N2CCN(CCNC(=O)Nc3ccc(OC)cc3)CC2)cc1 | 104%
O=C1CC(N2CCSCC2)C(=O)N1CCc1ccccc1 (stereo unspecified) | 110%
CCOC(=O)C(=O)Cc1nc2ccccc2s1 | 93%
Cc1ccc(-c2nnc(COC(=O)c3cccs3)o2)cc1 | 80.8%
O=C(NCCN1C(=O)S/C(=C\c2ccccc2F)C1=O)C1CCN(S(=O)(=O)c2cccs2)CC1 | 121%
O=C(O)CCCCCN1C(=O)/C(=C\c2ccncc2)SC1=S | 80.8%
O=C(COc1ccc2ccccc2c1)N1CCCC1 | 108%
O=C(COC(=O)CCN1C(=O)/C(=C\C=C\c2ccccc2)SC1=S)Nc1cc(F)ccc1F | 116%
